Here are results for 40 compounds from PubChem BioAssay (Tox21).

Structures are written as SMILES. Inconclusive results are not listed. The source made the active and inactive calls. The call rests on the fitted dose curve; in most records, active means well fitted cell-killing curve with a large enough effect in the repeat runs; inconclusive means weak or mixed curves; inactive means flat fitted curve, though single readings scatter.

This test can be described thus: qHTS RealTime-Glo MT Cell Viability Assay in HepG2 cells - 8 hour (AID 1224873). Further: nearly all actives have a fitted effect of over 55% in size. As to conditions: RealTime-Glo luminescence; series mostly up to 76.8 µM. An excerpt: National Center for Advancing Translational Sciences [NCATS]
NIH Chemical Genomics Center [NCGC]
U.S. Environmental Protection Agency [EPA]
National Institutes of Environmental Health Sciences [NIEHS]
National Toxicology Program [NTP]
U.S. Food and Drug Administration [FDA]
Measure of cell viability is critical in the cell-base assay. Analysis of cell viability is necessary for the characterization of cell responses to cytotoxic drugs and environmental stress. A RealTime-Glo MT Cell Viability Assay to monitor cell viability in real time of continues cell culture during 40 hours of compound treatment was used to screen Tox21 10K library compounds in HepG2 cells. The RealTime-Glo MT Cell Viability Assay is a nonlytic, homogeneous, bioluminescent method to measure cell viability in real time using a simple, plate-based method. The assay involves adding NanoLuc luciferase and a cell-permeant prosubstrate to cells in culture. Viable cells reduce the proprietary prosubstrate to generate a substrate for NanoLuc luciferase. This substrate diffuses from cells into the surrounding culture medium, where it is rapidly used by the NanoLuc Enzyme to produce a luminescent signal. The signal correlates with the number of viable cells, making the assay well suited for cytotoxicity studies.
Tox21 Assay Protocol Summary:
The mixture of HepG2 cell suspension and reagents were dispensed at 600cells/6 ul/well in 1536-well tissue culture treated black solid bottom plates using a Multidrop dispenser. After the assay plates were incubated at a 37 C/5% CO2 incubator for 5 hours, 23 nL of compounds dissolved in DMSO, positive and negative controls was transferred to the assay plate by a pintool work station. The plates were incubated at 37 C for 40 hours. The luminescence intensity were measured at 0h, 8h, 16h, 24h, 32h and 40h time points using ViewLux plate reader during compound treatment.
For orientation: In qHTS, concentration-response curves come from the screen itself.
As to `CNC(=O)Oc1ccccc1OC(C)C`, the compound was classed as inactive. Turning to `[N-]=[N+]=[N-]`, the call was inactive. With `C1CC2OC2CC1C1CO1` (stereo not given), the compound was classed as inactive. In the case of `CCOC(=O)c1ccccc1C(=O)OCC` it was “inactive”. On to `COCCl`, for which the compound was classed as inactive. For `COC(=O)c1ccccc1C(=O)OC`, the compound was called inactive.

As for `C1CN2CCN1CC2`, the outcome was inactive. Turning to `C[C@]12CC[C@H]3[C@@H](CC[C@@]45O[C@@H]4C(O)=C(C#N)C[C@]35C)[C@@H]1CC[C@@H]2O`, the outcome was inactive. Under `O=C1CCCN1` stands “inactive”; under `O=NN1CCCCCCC1`, “inactive”; under `O=c1[nH]c(=O)[nH]c(=O)[nH]1`, “inactive”. For the compound `Cc1ccc(N)cc1Cl`, the compound was called inactive.

`Cc1ccc(N)cc1N`: the compound was called inactive. For the compound `COc1ccc2c3c1O[C@H]1[C@@H](O)C=C[C@H]4[C@@H](C2)N(C)CC[C@@]341`, the outcome was inactive. In the case of `NCCc1ccc(O)cc1` it was “inactive”. In the case of `CCCCCCCCCl` it was “inactive”; in that of `CC(C)NC(=O)N1CC(=O)N(c2cc(Cl)cc(Cl)c2)C1=O`, “inactive”; in that of `CON(C)C(=O)Nc1ccc(Cl)c(Cl)c1`, “inactive”. In the case of `CN(C)N=O` it was “inactive”; in that of `CC(C)=C[C@@H]1[C@@H](C(=O)OCc2coc(Cc3ccccc3)c2)C1(C)C`, “inactive”; in that of `CC1OC(C)OC(C)O1` (stereo not given), “inactive”.

In the case of `CC(C#N)CCC#N` (stereo not given), the outcome was inactive. In the case of `CCCCCCCCCCCC#N` it was “inactive”; in that of `CCOP(OCC)OCC`, “inactive”. As for `C=CCO`, the outcome was inactive. As to `CC(Br)C(=O)O` (stereo not given), the call was inactive. In the case of `Cc1ccc([N+](=O)[O-])cc1C` it was “inactive”.

Take `Clc1cccc(Cl)c1Cl`: the call was inactive. In the case of `CN(C)CCO` it was “inactive”; in that of `O=[N+]([O-])c1ccccc1`, “inactive”; in that of `CCCN(CCC)N=O`, “inactive”. Consider `Cc1cc(Cl)ccc1O`, for which the compound was called inactive. Under `c1ccc2c(c1)Oc1ccccc1O2` stands “inactive”.

Consider `CCN(CC)c1ccccc1`, for which the outcome was inactive. Under `O=NN1CCCC1` stands “inactive”; under `CC(=O)C=C(C)C`, “inactive”; under `c1ccc(-c2ccccc2)cc1`, “inactive”. As for `COC(=O)c1ccccc1N`, the compound was called inactive. In the case of `CC(Oc1ccc(Cl)cc1Cl)C(=O)O` (stereo not given) it was “inactive”.

Consider `O=S(=O)(c1ccc(Cl)cc1)c1cc(Cl)c(Cl)cc1Cl`, for which the outcome was inactive.
